Test in all cases: NCI-60 one-dose screen, 48 h (100 = growth as untreated, 0 = no growth, -100 = all killed)
Experiment [1] deals with T-47D breast. Particulars: 10 µM.
In experiment [2] the test system is BT-549 breast. The conditions noted are these: 10 µM unless noted.
Experiment [3] deals with MDA-MB-435 melanoma. Particulars: 10 µM unless noted.
The subject of experiment [4] is SW-620 colon. The conditions noted are these: 10 µM unless noted.
The subject of experiment [5] is MCF7 breast. Particulars: 10 µM unless noted.
Experiment [6] has as its system HCT-116 colon. The conditions noted are these: 10 µM unless noted.
The subject of experiment [7] is HCC-2998 colon. Particulars: 10 µM unless noted.
The test system of experiment [8] is KM12 colon. The conditions noted are these: 10 µM unless noted.

This is part of a sample that, as a whole, favours compounds with a hit. Of some 83,000 tested, about 20% had one in any assay.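 Interpretation: 100, growth as untreated; towards 0, rising growth inhibition; 0, no net growth; 0 to -100, cell death. Compounds scoring below 10 were considered active.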 A number with no mark means an inactive call. The source made the active and inactive calls.

On to `CCOC(=O)c1cn2c3c(cc(F)cc3c1=O)C(CC)c1ccccc1C2` (configuration not stated), for which the growth in experiment [1] is 93.1%; in experiment [2], 96.7%; in experiment [3], 93.9%; in experiment [4], 107%; in experiment [5], 90.3%; in experiment [6], 102%. Further, the values for the growth in experiment [7] and in experiment [8] were 93.7% and 102%, respectively.
Regarding `COC(=O)c1cc(-c2ccc(C)cc2)n(C(=O)CSc2nc3sc(C(N)=O)c(C)c3c(=O)n2Cc2ccccc2)n1`, the growth in experiment [1] is 95.1%; in experiment [2] it was 96.1%; in experiment [3] it was 104%; in experiment [4], 105%; in experiment [5], 90.2%; in experiment [6] it was 92%. In addition, the growth is 108% in experiment [7] and 100% in experiment [8].
Turning to `Clc1ccc2c(c1)C[C@H]1C[C@@H](c3cccs3)N2O1`, the growth is 97.1% in experiment [1]; 105% in experiment [2]; 95.9% in experiment [3]; 99.1% in experiment [4]; 105% in experiment [5]; 105% in experiment [6]. Moreover, the growth was 99.8% in experiment [7] and 104% in experiment [8].
Regarding `Cc1nc2cc(Nc3nc(Nc4ccc(F)cc4)nc(-c4cccs4)n3)ccc2n1Cc1ccccc1`, the growth in experiment [1] is 23.3%; in experiment [2] it was 69.5%; in experiment [3] it was 43.8%; in experiment [4], 68.1%; in experiment [5], 32.9%; in experiment [6], 24.2%. Moreover, the growth in experiment [7] is 72.1%; in experiment [8] it was 25.2%.
In the case of `COc1ccc(-c2c3c(N)c4c(nc3nc3c2c(C)nn3-c2ccccc2)CCCC4)cc1`, the growth in experiment [1] is 84%; in experiment [2], 106%; in experiment [3] it was 77.5%; in experiment [4], 68.2%; in experiment [5], 58.5%; in experiment [6], 31.8%. Moreover, the values for the growth in experiment [7] and in experiment [8] were 100% and 89.6%, respectively.
Consider `Cc1nn2c(-c3nc4ccc(Cl)cc4[nH]3)c(-c3ccc(F)cc3)nc2s1`, for which the growth is 91.2% in experiment [1]; 102% in experiment [2]; 99.7% in experiment [3]; 91.2% in experiment [4]; 81.2% in experiment [5]; 86.3% in experiment [6]. The growth in experiment [7] was 99.2%; in experiment [8], 89.4%.
As for `CC1(C)N=C(N)N=C(N)N1c1cccc(/C=C/C=C/c2cccc([N+](=O)[O-])c2)c1`, the growth is 78.1% in experiment [1]; 46.1% in experiment [2]; 23.3% in experiment [3]; 44.6% in experiment [4]; 57.9% in experiment [5]; 24.7% in experiment [6]. Also, the growth is 45.1% in experiment [7] and 35.5% in experiment [8].
For the molecule `COc1cc2nc(SCc3cc(OC)c(OC)c(OC)c3)n(-c3ccccc3OC)c(=O)c2cc1OC`, the growth is 88.6% in experiment [1]; 87.5% in experiment [2]; 0.0693% (active) in experiment [3]; 76.4% in experiment [4]; 77% in experiment [5]; 88% in experiment [6]. For the same molecule, the figures for the growth in experiment [7] and in experiment [8] were 94.6% and 54.1%, respectively.
In the case of `O=c1c2cc(F)ccc2oc2c(NCCNCCO)nc3ccccc3c12`, the growth in experiment [1] was 84.8%; in experiment [2], 79.8%; in experiment [3], 48.5%; in experiment [4] it was 21.4%; in experiment [5], 31.4%; in experiment [6] it was 17.2%. Also, the growth was 56.5% in experiment [7] and 31.8% in experiment [8].
On to `CCCCCCCCCCCC(=O)[O][Sn]([CH2]CCC)([CH2]CCC)[CH2]CCC`, for which the growth is -89.9% (active) in experiment [1]; -100% (active) in experiment [2]; -91.6% (active) in experiment [3]; -43.2% (active) in experiment [4]; -88.2% (active) in experiment [5]; -100% (active) in experiment [6]. Besides, the growth is -92.2% (active) in experiment [7] and -91.4% (active) in experiment [8].
For the molecule `COc1ccc2nc(-n3nc(C)cc3C)c(-n3nc(C)cc3C)nc2c1`, the growth in experiment [1] is 105%; in experiment [2], 104%; in experiment [3] it was 102%; in experiment [4], 107%; in experiment [5], 109%; in experiment [6] it was 96%. In addition, the growth in experiment [7] was 89.8%; in experiment [8], 116%.
Take `COc1ccc(S(=O)(=O)c2ccc(C(N)=O)cc2)cc1NC(=O)c1[nH]c(C)c2c1CCCCC2=O`: the growth in experiment [1] was 34.4%; in experiment [2], 58.6%; in experiment [3], 28.6%; in experiment [4], 68.4%; in experiment [5] it was 23.1%; in experiment [6], 60%. The growth in experiment [7] is 66%; in experiment [8], 65.4%.
`Nc1nc2c(s1)CCc1c-2c(Br)n(Cc2ccccc2)c1Br`: the growth in experiment [1] is 34.3%; in experiment [2], 93.7%; in experiment [3], 95.6%; in experiment [4], 35.3%; in experiment [5], 78.4%; in experiment [6] it was 23.5%. In addition, the growth was 102% in experiment [7] and 108% in experiment [8].
As to `CS(=O)(=O)Nc1cccc(C(=O)NCc2ccc(N3CCOCC3)cc2)c1`, the growth was 95.4% in experiment [1]; 95.6% in experiment [2]; 105% in experiment [3]; 108% in experiment [4]; 99% in experiment [5]; 101% in experiment [6]. Further, the growth in experiment [7] is 106%; in experiment [8], 97.1%.

The values above are taken from PubChem BioAssay (NCI).
